This note sets out measurements from publication PMC7826789 (International Journal of Molecular Sciences, 2021).

One assay has as its system MAP2K5.
Regarding `COc1cc2nccc(Nc3ccc(OCc4ccc(NC(C)=O)cc4)cc3)c2cc1OC` [GW440135], the Kinases covered entry was “MAP2K5”.

In the case of `Cc1ccc(C(=O)Nc2ccc(Nc3ccnc4cc(-c5ccccn5)ccc34)cc2O)cc1` [GW440146], the Kinases covered entry was “MAP2K5”.

Consider `COc1cc2ncn(-c3cc(OCC4CCCO4)c(C(N)=O)s3)c2cc1OC` (stereo not shown) [GSK204607], for which the Kinases covered result is given as “MAP2K5”.

Take `COc1cc(Nc2nccc(N3CCC(NC(=O)Nc4cc(C)ccc4C)C3)n2)cc(OC)c1OC` (stereo not shown) [GSK1379762]: the Kinases covered result was “MAP2K5”.

A further assay concerns MAPK10.
As to `COC(=O)c1c(-c2ccccc2)c2cc(Br)ccc2c(=O)n1Cc1ccc(S(C)(=O)=O)cc1` [TPKI-100], the Kinases covered entry was “MAPK10”.

Consider `Nc1nccc(-c2c(-c3ccc(F)cc3)ncn2C2CCN(Cc3ccccc3)CC2)n1` [SB-219980], for which the Kinases covered entry is reported as “MAPK10”.

Turning to `Fc1ccc(-c2nn3ccccc3c2-c2ccncc2)cc1` [GW434756X], the Kinases covered result was “MAPK10”.

Regarding `CCc1nc(-c2cccc(C)c2)c(-c2ccncc2)s1` [TPKI-106], the Kinases covered result is “MAPK10”.

In the case of `O=C(O)/C=C/C(=O)O.OCCCNc1nccc(-c2c(-c3ccc(F)cc3)nn3cc(C(F)(F)F)ccc23)n1` [GW569293E], the Kinases covered result is “MAPK10”.

With `CCC(=O)c1c(-c2ccccc2)c2cc(Cl)ccc2c(=O)n1Cc1cc(S(C)(=O)=O)n(CC(N)=O)n1` [TPKI-105], the Kinases covered entry was “MAPK10”.

The next assay deals with MAPK14.
Regarding `CCc1ccc(Oc2nccc(-c3c(-c4ccc(F)cc4)ncn3C3CCNCC3)n2)cc1` [SB-242719], the Kinases covered entry is given as “MAPK14”.

Turning to `O=c1[nH]c2cc(Nc3ccc(F)cc3F)ccc2n1CC1CCCCC1` [BI00601000], the Kinases covered entry is on record as “MAPK14”.

In the case of `COCCNC(=O)c1ccc(-c2cc(C(=O)NC3CC3)cc(F)c2C)cc1` [GW868318], the Kinases covered entry is reported as “MAPK14”.

Turning to `Cc1ccc(C(=O)NCC(N)=O)cc1-n1c(C)cc(OCc2ccc(F)cc2F)c(Br)c1=O` [PFE-PKIS 1], the Kinases covered entry is “MAPK14”.

On to `Nc1nccc(-c2c(-c3ccc(F)cc3)ncn2C2CCN(Cc3ccccc3)CC2)n1` [SB-219980], for which the Kinases covered result was “MAPK14”.

For `Fc1ccc(-c2nn3ccccc3c2-c2ccncc2)cc1` [GW434756X], the Kinases covered entry is listed as “MAPK14”.

`CCc1nc(-c2cccc(C)c2)c(-c2ccncc2)s1` [TPKI-106]: the Kinases covered result was “MAPK14”.

For `Cc1ccc(-n2nc(C(C)(C)C)cc2NC(=O)Nc2ccc(OCCN3CCOCC3)cc2)cc1` [BIRB0876BS], the Kinases covered result was “MAPK14”.

With `O=C(O)/C=C/C(=O)O.OCCCNc1nccc(-c2c(-c3ccc(F)cc3)nn3cc(C(F)(F)F)ccc23)n1` [GW569293E], the Kinases covered entry is “MAPK14”.

The test system of another assay is MAPK15.
Take `CCOc1ccc2c(-c3ccnc(Nc4cccc(C(F)(F)F)c4)n3)cnn2n1` [GW811761X]: the Kinases covered result is on record as “MAPK15”.

Take `O=C(Nc1n[nH]c2cc(-c3ccsc3)ccc12)C1CC1` [SB-732932]: the Kinases covered entry is “MAPK15”.

For `CCOc1ccc2c(-c3ccnc(Nc4cc(OC)cc(C(F)(F)F)c4)n3)cnn2n1` [GW807982X], the Kinases covered result is “MAPK15”.

The next assay deals with MAPK9.
With `Nc1nccc(-c2c(-c3ccc(F)cc3)ncn2C2CCN(Cc3ccccc3)CC2)n1` [SB-219980], the Kinases covered entry is reported as “MAPK9”.

On to `Fc1ccc(-c2nn3ccccc3c2-c2ccncc2)cc1` [GW434756X], for which the Kinases covered result is recorded as “MAPK9”.

For `O=C(O)/C=C/C(=O)O.OCCCNc1nccc(-c2c(-c3ccc(F)cc3)nn3cc(C(F)(F)F)ccc23)n1` [GW569293E], the Kinases covered entry is “MAPK9”.

Another assay relates to MEK5.
Take `COc1cc2ncnc(Nc3ccc(F)c(Cl)c3)c2cc1O[C@H]1CC[C@H](N)CC1` [BIBW3133BS]: the Kinases covered entry is “MEK5”.

For `COc1cc2ncnc(Nc3cccc(Cl)c3F)c2cc1O[C@H]1CC[C@H]([C@@H]2NCCNC2=O)CC1` [BI00133844], the Kinases covered result was “MEK5”.

Take `CCCS(=O)(=O)Nc1ccc(F)c(-n2cc(-c3cncc(OC)c3)nn2)c1F` [BI00865461]: the Kinases covered result was “MEK5”.
